In PubChem BioAssay AID540333 (Southern Research Specialized Biocontainment Screening …, 2011):
In all, about 10,000 compounds went through this assay and about 320 (3.2%) were called active. What follows is part of a selection rich in actives, with near analogues and random picks from the rest. A number with no mark means an inactive call. No stated cut-off is given here; in the data, active means CPE inhibition mostly above about 9.1% (no sharp cut-off); inactive means mostly below about 7.2%.

Assay: Dengue virus cytopathic effect inhibitors, cell-based, CPE readout, HTS (AID 540333)
Settings: Dengue virus CPE inhibition in host cells, at 20 µM; hits give high values

Question: With Cc1ccc(-c2[nH]nc3c2C(C)C(C#N)=C(N)O3)cc1 (stereo not drawn) as the compound, how does the CPE inhibition read?
Answer: The CPE inhibition was “inactive”.

Question: Which CPE inhibition does the source give for Cc1c(NC(=O)/C(C#N)=C/c2ccc(-c3ccccc3Cl)o2)c(=O)n(-c2ccccc2)n1C here?
Answer: The CPE inhibition was 3.41%.

Question: For Cc1ccc(CNC(=O)c2ccc3c(c2)S(=O)(=O)c2ccccc2C3=O)o1, which CPE inhibition is on record?
Answer: The CPE inhibition was “inactive”.

Question: Which CPE inhibition does the source give for COc1ccc(-c2csc3ncnc(Oc4ccc5c(C)cc(=O)oc5c4)c23)cc1 here?
Answer: The CPE inhibition was “inactive”.

Question: For Cc1ccc(S(=O)(=O)Nc2cc(=O)[nH]c(SCc3ccccc3Cl)n2)cc1, which CPE inhibition is on record?
Answer: The CPE inhibition was “inactive”.

Question: With O=C(Nc1cccc2nsnc12)c1cccnc1Cl as the compound, how does the CPE inhibition read?
Answer: Its CPE inhibition is “inactive”.

Question: Which CPE inhibition does the source give for O=C(CON=C1c2ccccc2-c2ccccc21)NC12CC3CC(CC(C3)C1)C2 here?
Answer: Its CPE inhibition is 6.95%.

Question: Which CPE inhibition does the source give for COc1ccc(NC(=O)c2ccc(C#N)cc2)cc1NS(=O)(=O)c1ccc(F)cc1 here?
Answer: Its CPE inhibition is “inactive”.

Question: With COC(=O)N(NC(=O)C(O)(c1ccccc1)c1ccccc1)c1ccc(C)cc1 as the compound, how does the CPE inhibition read?
Answer: The CPE inhibition was 61.4% (active).

Question: Which CPE inhibition does the source give for COC(=O)c1cc(CNC(=O)c2ccc(O)c(Cl)c2)ccc1OC here?
Answer: The CPE inhibition was 0.01%.

Question: For COC(=O)CCC(=O)NC(=S)Nc1ccc(S(=O)(=O)Nc2cc(OC)nc(OC)n2)cc1, which CPE inhibition is on record?
Answer: The CPE inhibition was 1.88%.

Question: With CC1CCN(C(=O)CCc2ccc(Oc3cc([N+](=O)[O-])cc([N+](=O)[O-])c3)cc2)CC1 as the compound, how does the CPE inhibition read?
Answer: The CPE inhibition was 6.92%.

Question: With CCOC(=O)c1sc(N/N=C/c2ccccc2)nc1C as the compound, how does the CPE inhibition read?
Answer: Its CPE inhibition is 0.925%.

Question: For CC(=O)N1CCC2(CC1)CC(=O)c1cc(Cl)ccc1O2, which CPE inhibition is on record?
Answer: Its CPE inhibition is “inactive”.

Question: Which CPE inhibition does the source give for CCCn1c(SC(C(=O)Nc2cccc(OC)c2)c2ccccc2)nc2ccccc2c1=O (stereo not drawn) here?
Answer: The CPE inhibition was 0.175%.

Question: With CC(C)c1ccc(NCCC(=O)c2ccc(Br)cc2)cc1 as the compound, how does the CPE inhibition read?
Answer: Its CPE inhibition is “inactive”.

Question: For N#C/C(=C\c1cccn1-c1ccccc1)C(=O)NC1CCCCC1, which CPE inhibition is on record?
Answer: The CPE inhibition was 2.54%.

Question: For COc1ccccc1NC(=O)c1c(Nc2ccccc2F)sc(C(=O)Nc2cccc(Cl)c2)c1N, which CPE inhibition is on record?
Answer: Its CPE inhibition is 17.3% (active).

Question: For COCCNC(=O)CCCC(=O)NCCOC, which CPE inhibition is on record?
Answer: Its CPE inhibition is “inactive”.

Question: Which CPE inhibition does the source give for O=C(CCC(=O)NCCCc1ccccc1)NCCCc1ccccc1 here?
Answer: Its CPE inhibition is “inactive”.

Question: For Cc1ccc(NP(=O)(c2ccc(N(C)C)cc2NC(=O)c2cccs2)N2CCOCC2)cc1Cl (stereo not drawn), which CPE inhibition is on record?
Answer: The CPE inhibition was 28.7% (active).

Question: With CC(=O)c1c(C)[nH]c(C(=O)Nc2nc(-c3ccc(-c4ccccc4)cc3)cs2)c1C as the compound, how does the CPE inhibition read?
Answer: The CPE inhibition was 4.52%.

Question: With CC(C)/C=N/NC(=O)c1cccc(N2CCCC2=O)c1 as the compound, how does the CPE inhibition read?
Answer: Its CPE inhibition is 0.335%.

Question: For O=C(c1cccs1)N1N=C(c2ccccc2)CC1c1ccc(O)cc1 (stereo not drawn), which CPE inhibition is on record?
Answer: Its CPE inhibition is 30.5% (active).

Question: For C=CCNC(=O)c1onc(CSc2ccccc2)c1C(=O)NCC=C, which CPE inhibition is on record?
Answer: Its CPE inhibition is 0.535%.

Question: Which CPE inhibition does the source give for Cc1ccc(NC(=O)CSc2ccccc2NC(=O)c2ccccc2)cc1Cl here?
Answer: The CPE inhibition was 2.96%.

Question: For Cc1ccc2[nH]c(=O)c(CN(Cc3cccs3)C(=S)NCC3CCCO3)cc2c1 (stereo not drawn), which CPE inhibition is on record?
Answer: Its CPE inhibition is 0.245%.

Question: With COc1ccc([C@@H]2C(C#N)=C(N)S[C@@H](c3ccccc3)[C@@H]2[N+](=O)[O-])cc1 as the compound, how does the CPE inhibition read?
Answer: Its CPE inhibition is 0.405%.

Question: For O=C(Nc1nc(-c2ccc(Cl)cc2)cs1)NC1CCCCC1, which CPE inhibition is on record?
Answer: The CPE inhibition was 20.3% (active).

Question: With O=C(N/N=C/c1cc([N+](=O)[O-])ccc1O)NC12CC3CC(CC(C3)C1)C2 as the compound, how does the CPE inhibition read?
Answer: Its CPE inhibition is 0.635%.

Question: Which CPE inhibition does the source give for Cc1ccc(-c2nc3ccccc3c(=O)n2NC(=O)COc2ccccc2)cc1 here?
Answer: Its CPE inhibition is 0.37%.

Question: Which CPE inhibition does the source give for N#CC(C#N)=C1C=CC=CN1/C(=C\c1ccco1)C(=O)c1ccc(-c2ccccc2)cc1 here?
Answer: The CPE inhibition was “inactive”.

Question: With O=C(COC(=O)c1ccccc1C(=O)c1ccc(Cl)cc1)NCCc1ccccc1 as the compound, how does the CPE inhibition read?
Answer: The CPE inhibition was 5.59%.

Question: For O=C(O)c1ccc(NC(=O)c2cccc(N3C(=O)C4C5CCC(C5)C4C3=O)c2)cc1 (stereo not drawn), which CPE inhibition is on record?
Answer: The CPE inhibition was 1.22%.

Question: Which CPE inhibition does the source give for O=C(CCc1ccc(Oc2cc([N+](=O)[O-])cc([N+](=O)[O-])c2)cc1)N1CCCCCC1 here?
Answer: Its CPE inhibition is 12.4% (active).

Question: Which CPE inhibition does the source give for Oc1c(C=C2N=c3ccccc3=N2)sc(=S)n1-c1ccccc1 here?
Answer: Its CPE inhibition is 1.34%.

Question: Which CPE inhibition does the source give for CCNC(=S)N(CCc1cccc(C)c1)Cc1cc2cc(OC)c(OC)cc2[nH]c1=O here?
Answer: The CPE inhibition was 5.32%.

Question: Which CPE inhibition does the source give for CC(NC(=O)/C=C/c1cnc2ccccc2n1)C12CC3CC(CC(C3)C1)C2 (stereo not drawn) here?
Answer: The CPE inhibition was 12.8% (active).

Question: Which CPE inhibition does the source give for CC1CCCCN1CC(=O)Nc1ccccc1Sc1ccccc1 (stereo not drawn) here?
Answer: The CPE inhibition was 18.4% (active).

Question: With CN(CC(=O)Nc1ccc(Cl)cc1)c1ccc(S(=O)(=O)N2CCCCC2)cc1[N+](=O)[O-] as the compound, how does the CPE inhibition read?
Answer: Its CPE inhibition is 13% (active).

Question: Which CPE inhibition does the source give for O=C1CSC(=S)N1N=C1CCCCCC1 here?
Answer: Its CPE inhibition is “inactive”.

Question: For NS(=O)(=O)c1ccc(NC(=S)N2CCN(c3ccccc3)CC2)cc1, which CPE inhibition is on record?
Answer: Its CPE inhibition is 0.43%.

Question: With O=C(CCN1C(=O)c2ccccc2C1=O)C1=NN[C@@H]2C(=O)N(c3cccc(F)c3)C(=O)[C@H]12 as the compound, how does the CPE inhibition read?
Answer: Its CPE inhibition is 1.32%.

Question: For Fc1ccc2nc(Nc3nc4cc5c(cc4s3)OCCO5)sc2c1, which CPE inhibition is on record?
Answer: Its CPE inhibition is 9.35% (active).

Question: With O=C(NCCc1ccccc1)C(=O)Nc1nccs1 as the compound, how does the CPE inhibition read?
Answer: The CPE inhibition was 0.515%.

Question: With CCCS(=O)(=O)Nc1c(OC)ccc2c1c(C(=O)OCC)c(C)n2C as the compound, how does the CPE inhibition read?
Answer: Its CPE inhibition is “inactive”.

Question: For Cc1cc(C)cc(NC(=S)NCc2cccs2)c1, which CPE inhibition is on record?
Answer: Its CPE inhibition is 1.1%.

Question: With O=C(CN1CCOCC1)NN=C1CCCCCCCCCCC1 as the compound, how does the CPE inhibition read?
Answer: The CPE inhibition was “inactive”.

Question: With CCCOP(=O)(c1ccc(N(C)C)cc1)C(Nc1ccccc1)c1ccc(N(C)C)cc1 (stereo not drawn) as the compound, how does the CPE inhibition read?
Answer: The CPE inhibition was 0.64%.

Question: For COc1cccc(-c2c(-c3cc(OC)cc(OC)c3)n(C)c3ccc(-c4ccc5[nH]ccc5c4)cc23)c1, which CPE inhibition is on record?
Answer: Its CPE inhibition is 2.75%.

Question: With C/C(=N\NC(=O)COc1ccc(C(C)(C)C)cc1)c1ccc(-n2ccnc2)cc1 as the compound, how does the CPE inhibition read?
Answer: Its CPE inhibition is 10.2% (active).

Question: Which CPE inhibition does the source give for O=C(Nc1cccc(Cl)c1)c1ccc(Cn2cc(Cl)cn2)cc1 here?
Answer: Its CPE inhibition is “inactive”.

Question: With Cc1cc(C)nc(Sc2ccc([N+](=O)[O-])cc2[N+](=O)[O-])n1 as the compound, how does the CPE inhibition read?
Answer: Its CPE inhibition is 14.6% (active).

Question: With COc1ccccc1C(NC(=O)C1CCCCC1)c1c(O)ccc2ccccc12 (stereo not drawn) as the compound, how does the CPE inhibition read?
Answer: Its CPE inhibition is 0.755%.

Question: Which CPE inhibition does the source give for Cc1ccc(Cl)cc1NC(=O)c1ccc(NC(=O)CCC(=O)O)cc1 here?
Answer: The CPE inhibition was 0.84%.

Question: For CN(C)S(=O)(=O)c1cccc(NC(=O)CSc2nc3ccccc3n2-c2ccccc2)c1, which CPE inhibition is on record?
Answer: The CPE inhibition was 6.67%.

Question: With COc1cccc(SCc2noc(C(=O)NCCN(C)C)c2C(=O)NCCN(C)C)c1 as the compound, how does the CPE inhibition read?
Answer: The CPE inhibition was 0.54%.

Question: For COc1ccc([C@@H]2[C@@H]3C(=O)N(C(C)(C)C)C(=O)[C@@H]3[C@]3(Cc4ccccc4)C(=O)N(c4ccc(OC)cc4)C(=O)N23)cc1, which CPE inhibition is on record?
Answer: The CPE inhibition was 0.525%.
